Screening data deposited in PubChem by National Center for Advancing Translational Sciences (NCATS).
Rows were chosen to be rich in hits. Some 2.1% of all compounds tested hit in one or more screens of this group.
aSyn yeast inh = inhibitors of alpha-synuclein toxicity in yeast | Yeast expressing alpha-synuclein, growth rescue, BacTiter-Glo, 24 h | Potency, µM (series often up to 46.1 µM), actives largely listed as activators | actives 0.14% (n = 370,000) | AID 652106; note: nearly all actives have a fitted effect of over 65% in size
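Rescue of yeast growth: cells expressing toxic alpha-synuclein, induced in galactose at OD600 0.02, incubated with compound 24 h at 30 C. ATP luminescence quantified growth; inhibitors of toxicity appear as activators.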
FUS suppressor = suppressors of FUS proteinopathy in yeast | actives 0.24% (n = 390,000) | S. cerevisiae FUS-expressing, growth rescue, OD600, 24 h | Potency, µM (highest dose often 76.6 µM), hits mostly activators; note: nearly all actives have a fitted effect of over 55% in size
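Yeast FUS proteinopathy model; galactose-induced FUS (2%), starting OD 0.005. Cpds in dilution series, 24hr, 30C, 99% humidity. Abs 600 nm growth. Pos ctrl CP55940 (top 92uM final); neg ctrl DMSO.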
Abeta yeast res = restores growth of yeast expressing A-beta42 peptide. yeast expressing A-beta42, growth rescue, OD600, 48 h; response scale: 0% DMSO, 100% iron-clioquinol control. Potency, µM (highest dose often 46.1 µM), hits mostly activators. actives 0.063% (n = 410,000). AID 1347071; note: nearly all actives have a fitted effect of over 55% in size
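Growth rescue measured by 600 nm absorbance after 48 h yeast culture at 30 C with compound. Values normalized between DMSO and an equimolar ferric chloride plus clioquinol control.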
TDP43 rescue = inhibitors of TDP-43 toxicity in yeast. TDP-43 expressing yeast growth rescue, BacTiter-Glo, 24 h. Potency, µM (highest dose often 46.1 µM), usual class: activators. actives 1.8% (n = 410,000). AID 652104; note: nearly all actives have a fitted effect of over 50% in size
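Growth rescue of TDP-43-toxic yeast measured as ATP luminescence (BacTiter-Glo). Cells grown to mid-log in raffinose, induced in galactose at OD600=0.02, exposed to compound 24 hr at 30 deg C.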
Of the large screens only hits and unclear results are named; the others gave an inactive call; ! = not active in a repeat. Calls come from the whole dose curve; as a rule, active = well fitted curve in the direction sought with a large enough effect; inconclusive = small, poorly fitted or top-dose-only effect, or another doubt; inactive = no such curve, though single readings can be large; an effect the other way counts as inactive or inconclusive.

Cc1nnc2c3ccccc3nc(N3CCN(c4cccc(Cl)c4)CC3)n12	TDP43 rescue 25µM (no result: aSyn yeast inh)
Cc1cc(C)n2nc(-c3cccc(Br)c3)cc2n1	TDP43 rescue 11µM
Cc1cc(Cl)ccc1OC(C)C(=O)N1CCCN(C(=O)C(C)Oc2ccc(Cl)cc2C)CC1 (stereo unspecified)	aSyn yeast inh inconclusive, FUS suppressor inconclusive, TDP43 rescue 32µM
CCCCNC(=O)C1(C(=O)c2ccc(OC)cc2)CC(C(=O)OCC)=NO1 (stereo unspecified)	none (no result: aSyn yeast inh, Abeta yeast res, TDP43 rescue)
Cc1ccc2nc(SCC(=O)Nc3cccnc3Cl)[nH]c2c1	none (no result: FUS suppressor)
Cc1onc(-c2c(F)cccc2Cl)c1C(=O)c1ccccc1O	none
COc1ccc(S(=O)(=O)NCCc2csc(-c3ccc(F)cc3)n2)cc1F	TDP43 rescue 18µM (no result: aSyn yeast inh)
C(=C\c1ccnc2ccccc12)/c1ccc(N2CCOCC2)cc1	none (no result: FUS suppressor, Abeta yeast res, TDP43 rescue)
CCCCCCCCCc1conc1C(=O)CP(=O)(OC)OC	TDP43 rescue 35µM
COc1cccc(CNC(=O)C(Cc2ccccc2)n2cccc2)c1 (stereo unspecified)	none
COc1ccc(NC(=O)Oc2ccccc2)cc1Cl	TDP43 rescue 18µM
Cc1ccc(-c2cc(C(=O)NC3=NCCS3)c3ccccc3n2)cc1C	FUS suppressor inconclusive, TDP43 rescue inconclusive
O=C(Nc1ccc(F)c(F)c1)c1cnn2c1NC(=C1CC1)C=C2C(F)(F)F	none (no result: FUS suppressor, Abeta yeast res, TDP43 rescue)
O=[N+]([O-])c1ccc2[nH]nc(-c3ccccc3)c2c1	TDP43 rescue 5.6µM (no result: FUS suppressor)
CC(/C=N/n1c(-c2ccco2)n[nH]c1=S)=C\c1ccccc1	TDP43 rescue 18µM
O=C(CSc1c[nH]c2ccccc12)N1CCCc2ccccc21	TDP43 rescue 22µM
Cc1ccc(C(=O)NCC(=O)N(C)Cc2ccc(Cl)cc2Cl)s1	TDP43 rescue 8.9µM
COc1cccc(NC(=O)Nc2c(-c3ccc(F)cc3)nc3ncccn23)c1	none (no result: aSyn yeast inh, Abeta yeast res, TDP43 rescue)
COC(=O)c1ccc(NCc2c(O)ccc(O)c2Br)cc1Cl	TDP43 rescue 20µM (no result: FUS suppressor)
Cc1ccc(N/C(C(Cl)=C(Cl)Cl)=C(/Cl)[N+](=O)[O-])c(C)c1	TDP43 rescue 12.6µM
COCCCNC(=O)C[C@H]1C[C@@]2(C(=O)OC)C(=C[C@H](C(C)C)O[C@@H]2C2CC2)N(Cc2ccco2)C1=O	none (no result: aSyn yeast inh, Abeta yeast res, TDP43 rescue)
O=C(Cc1cccs1)N(Cc1cccs1)C1(C(=O)NC2CCCC2)CCCCC1	TDP43 rescue 20µM
CCOc1ccc2nc(SCC(=O)NNC(=O)c3ccco3)c(C)cc2c1	none
COc1ccc(-c2nc(CN3CCC(C(=O)NCc4ccc(F)cc4)CC3)c(C)o2)cc1OC	none (no result: aSyn yeast inh)
Cc1ccc(C)c(-c2ccc(=O)n(Cc3cccc(Br)c3)n2)c1	none
O=C(CSc1nnc(-c2ccc(F)cc2)o1)N1CCCc2ccccc21	TDP43 rescue 20µM (no result: aSyn yeast inh)
CC(C)C(=O)N[C@H]1[C@H](O)CCC[C@]12C(=O)N(Cc1ccccc1)c1ccccc12	none (no result: aSyn yeast inh, Abeta yeast res, TDP43 rescue)
CCCCn1nnnc1NCc1ccc(N2CCCC2)cc1	FUS suppressor 28µM
CSc1ccc(/C=C2\C=Cc3ccccc32)cc1	none (no result: FUS suppressor, Abeta yeast res, TDP43 rescue)
COc1ccc(CCC(=O)NC2CC(=O)N(c3ccc(F)cc3)C2)cc1 (stereo unspecified)	none (no result: aSyn yeast inh)
CCCOc1cc(N(CC)CC)ccc1/C=C(/C#N)c1nc2ccc(C)cc2[nH]1	TDP43 rescue inconclusive (no result: FUS suppressor)
O=C(O)c1ccc(N2CCN(C(c3ccccc3)c3ccccc3)CC2)c([N+](=O)[O-])c1	TDP43 rescue 11µM
Cc1ccc(N2CCN(C(=O)c3nn(C)c4c3CS(=O)(=O)c3ccccc3-4)CC2)c(C)c1	FUS suppressor 22µM!, TDP43 rescue inconclusive
COc1ccc(Cc2c(-c3ccco3)nc3ccc(Cl)cn23)c(C)c1	TDP43 rescue 22.4µM
O=C(NC(=S)Nc1cccc(C(F)(F)F)c1)c1ccc2nonc2c1	TDP43 rescue 11µM
COc1cc(OC)c(NS(=O)(=O)c2ccc3c(c2)CCCN3C(C)=O)cc1Cl	none (no result: aSyn yeast inh)
Cc1ccc(-n2nnnc2-c2cnoc2-c2cccc(F)c2)cc1	TDP43 rescue 14µM
